Inconclusive results are not listed. Active and inactive are the calls of the source. The call rests on the fitted dose curve; in most records, active means well fitted inhibition curve with a large enough effect; inconclusive means small, poorly fitted or top-dose-only effect; inactive means flat fitted curve, though single readings scatter.
Legend:
Assay in all cases: qHTS profiling for inhibitors of Plasmodium falciparum proliferation (AID 504749); further: nearly all actives have a fitted effect of over 60% in size
Details in all cases: P. falciparum in erythrocytes, SYBR Green DNA, 72 h; series mostly up to 28.7 µM
CP217 = system: CP217
Outline: (§1)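 Parasite proliferation within erythrocytes, 72 h exposure. Endpoint: SYBR Green I fluorescence after overnight lysis at room temperature. Controls: 0.29 uM artemisinin, DMSO.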

CP237 = system: CP237
Outline: as §1

CP238 = system: CP238
Outline: as §1

CP247 = system: CP247
Outline: as §1

CP250 = system: CP250
Outline: as §1

CP252 = system: CP252
Outline: as §1

CP256 = system: CP256
Outline: as §1

CP260 = system: CP260
Outline: as §1

CP262 = system: CP262
Outline: as §1

CP265 = system: CP265
Outline: as §1

Measured: Potency

CCCC(C)(COC(N)=O)COC(=O)NC1CC1 (centres undefined)
inactive: all assays above

CC(=O)OO
inactive: all assays above

CC(=O)O[C@H]1CC[C@H]2[C@@H]3CCC4=CC(=O)CCC4=C3C=C[C@]12C
inactive: all assays above

O=P(O)(O)C(Cl)(Cl)P(=O)(O)O
inactive: all assays above

CCC1(CC)C(=O)NC(=O)N(C)C1=O
inactive: all assays above

O=CC=O
inactive: all assays above

C#CC(C)(O)CC (centres undefined)
inactive: all assays above

Oc1cc(Cl)c(Cl)cc1Cl
inactive: all assays above

O=C1CCO1
inactive: all assays above

Cn1sc(Cl)cc1=O
inactive: all assays above

CCC(=O)O[C@@](Cc1ccccc1)(c1ccccc1)[C@@H](C)CN(C)C
inactive: all assays above

Clc1ccccc1Cl
inactive: all assays above

C=CCN=C=S
inactive: all assays above

CCOC(=O)c1ccccc1C(=O)OCC
inactive: all assays above

O=C(NCNC(=O)NC1C(=O)NC(=O)N1CO)NC1C(=O)NC(=O)N1CO (centres undefined)
inactive: all assays above

O=[N+]([O-])c1ccc(F)c([N+](=O)[O-])c1
inactive: all assays above

Clc1ccc(Cl)cc1
inactive: all assays above

CC(=O)OC1CN2CCC1CC2 (centres undefined)
inactive: all assays above

O=S(=O)(O)c1cc(O)ccc1O
inactive: all assays above

O=c1[nH]c(=O)n(Cl)c(=O)n1Cl
inactive: all assays above

CCOc1ccc2c3c1O[C@H]1[C@@H](O)C=C[C@H]4[C@@H](C2)N(C)CC[C@@]341
not listed: CP262
inactive: all other assays above

ClCC1CO1 (centres undefined)
inactive: all assays above

ClC(Cl)(Cl)Cl
inactive: all assays above

O=C(CCl)c1ccc(Oc2ccc(C(=O)CCl)cc2)cc1
inactive: all assays above

— PubChem BioAssay (NCATS)
